# Experimental data from article PMC5700166.
# Target: T1, GST-Co-NF-kB (Capsaspora owczarzaki, UniProt F1ARL5 200-546)
# T1 sequence: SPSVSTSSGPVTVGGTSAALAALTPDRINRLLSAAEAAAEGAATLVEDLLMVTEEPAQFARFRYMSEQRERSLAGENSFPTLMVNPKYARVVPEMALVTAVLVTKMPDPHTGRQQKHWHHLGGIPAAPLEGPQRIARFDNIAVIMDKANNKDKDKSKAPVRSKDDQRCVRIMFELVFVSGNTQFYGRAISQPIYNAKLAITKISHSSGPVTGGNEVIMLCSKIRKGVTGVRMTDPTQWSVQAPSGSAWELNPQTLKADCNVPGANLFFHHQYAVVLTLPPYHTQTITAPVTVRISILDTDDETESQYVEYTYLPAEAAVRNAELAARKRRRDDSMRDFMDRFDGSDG
# Experiment: protein-binding microarray (PBM); PBM: ~300 nM protein, 6 mM HEPES pH 7.8, 80 mM KCl, 0.5 mM EDTA, 0.5 mM EGTA, 6% glycerol, 35 ng/ul poly-dIdC, 1% milk, 1 h, room temperature; Ap Aiptasia and Nv Nematostella (sea anemones) / Co Capsaspora / Aq Amphimedon (sponge) / Dm Drosophila / Hu human; RHD is the Rel homology domain; high values mean tight binding
# Conditions: dsDNA, one strand shown
row,Sequence,binding signal [z-score]
1,CCGATTAACATCAAAAATTTTCCTGATGTTAATCGGGTCTTGATTCGCTTGACGCTGCTG,1.7
2,CCGATTAACATCAAAAAATTCCGTGATGTTAATCGGGTCTTGATTCGCTTGACGCTGCTG,1.34
3,CCGATTAACATCACGGAAATTTCTGATGTTAATCGGGTCTTGATTCGCTTGACGCTGCTG,1.12

# Target: T2, GST-Dm-Relish (Drosophila melanogaster, UniProt Q94527 99-473)
# T2 sequence: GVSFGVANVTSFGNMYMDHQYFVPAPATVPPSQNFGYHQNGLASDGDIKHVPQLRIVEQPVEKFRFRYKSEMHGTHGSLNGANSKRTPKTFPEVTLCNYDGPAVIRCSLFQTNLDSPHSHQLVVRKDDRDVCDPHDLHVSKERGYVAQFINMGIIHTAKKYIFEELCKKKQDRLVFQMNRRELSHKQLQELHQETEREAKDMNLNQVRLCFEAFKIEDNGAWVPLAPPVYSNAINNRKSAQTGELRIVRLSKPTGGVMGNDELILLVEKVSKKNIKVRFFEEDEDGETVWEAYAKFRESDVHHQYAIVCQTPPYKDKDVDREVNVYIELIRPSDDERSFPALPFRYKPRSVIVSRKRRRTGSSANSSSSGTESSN
# Experiment: as above
# Conditions: dsDNA, one strand shown
row,Sequence,binding signal [z-score]
1,CCGATTAACATCAGGAATTTCTATGATGTTAATCGGGTCTTGATTCGCTTGACGCTGCTG,1.28
2,CCGATTAACATCAGAAATTTTCCTGATGTTAATCGGGTCTTGATTCGCTTGACGCTGCTG,1.39
3,CCGATTAACATCAGGGCAAGTACTGATGTTAATCGGGTCTTGATTCGCTTGACGCTGCTG,1.44
4,CCGATTAACATCACCGGATTTCCTGATGTTAATCGGGTCTTGATTCGCTTGACGCTGCTG,1.86
5,CCGATTAACATCAAGGAATTCCGTGATGTTAATCGGGTCTTGATTCGCTTGACGCTGCTG,1.78
6,CCGATTAACATCAAGGAATTCCATGATGTTAATCGGGTCTTGATTCGCTTGACGCTGCTG,2.32
7,CCGATTAACATCAGAAAATTCCATGATGTTAATCGGGTCTTGATTCGCTTGACGCTGCTG,1.53
8,CCGATTAACATCAGGAAAGTCCATGATGTTAATCGGGTCTTGATTCGCTTGACGCTGCTG,3.2
9,CCGATTAACATCAGAGGAATTCCTGATGTTAATCGGGTCTTGATTCGCTTGACGCTGCTG,2.63
10,CCGATTAACATCAGGAATTTCCATGATGTTAATCGGGTCTTGATTCGCTTGACGCTGCTG,2.65
11,CCGATTAACATCAAAAAATTCCATGATGTTAATCGGGTCTTGATTCGCTTGACGCTGCTG,2.59
12,CCGATTAACATCAAAAATTTTCCTGATGTTAATCGGGTCTTGATTCGCTTGACGCTGCTG,2.62
13,CCGATTAACATCAAAAAATTCCGTGATGTTAATCGGGTCTTGATTCGCTTGACGCTGCTG,2.44
14,CCGATTAACATCACGGAAATTTCTGATGTTAATCGGGTCTTGATTCGCTTGACGCTGCTG,1.36
15,CCGATTAACATCACGGAAAGTCCTGATGTTAATCGGGTCTTGATTCGCTTGACGCTGCTG,3.12
16,CCGATTAACATCAAAGGATTTCCTGATGTTAATCGGGTCTTGATTCGCTTGACGCTGCTG,1.74
17,CCGATTAACATCACGTGGTTTCCTGATGTTAATCGGGTCTTGATTCGCTTGACGCTGCTG,3.67

row,Sequence,binding signal [z-score]
1,CCGATTAACATCAACAAAATTCCTGATGTTAATCGGGTCTTGATTCGCTTGACGCTGCTG,1.6
2,CCGATTAACATCAGGAGTTTCCATGATGTTAATCGGGTCTTGATTCGCTTGACGCTGCTG,1.28
3,CCGATTAACATCACGGAAAATCCTGATGTTAATCGGGTCTTGATTCGCTTGACGCTGCTG,1.04
4,CCGATTAACATCAAGGAAAGTACTGATGTTAATCGGGTCTTGATTCGCTTGACGCTGCTG,4.7
5,CCGATTAACATCAGAAATTTCCATGATGTTAATCGGGTCTTGATTCGCTTGACGCTGCTG,1.25
6,CCGATTAACATCACGGCCTTTCCTGATGTTAATCGGGTCTTGATTCGCTTGACGCTGCTG,1.05
7,CCGATTAACATCAGGAATTCCACTGATGTTAATCGGGTCTTGATTCGCTTGACGCTGCTG,3.07
8,CCGATTAACATCAAAAAACTTCCTGATGTTAATCGGGTCTTGATTCGCTTGACGCTGCTG,1.56
9,CCGATTAACATCAAAAAATTCCTTGATGTTAATCGGGTCTTGATTCGCTTGACGCTGCTG,2.73
10,CCGATTAACATCAGGTTTTTCCATGATGTTAATCGGGTCTTGATTCGCTTGACGCTGCTG,2.68
11,CCGATTAACATCATAAAATTCCATGATGTTAATCGGGTCTTGATTCGCTTGACGCTGCTG,1.32
12,CCGATTAACATCAAAAATTCCGTTGATGTTAATCGGGTCTTGATTCGCTTGACGCTGCTG,1.08
13,CCGATTAACATCAGGAAAATCCATGATGTTAATCGGGTCTTGATTCGCTTGACGCTGCTG,1.26
14,CCGATTAACATCAAGGAAAATCCTGATGTTAATCGGGTCTTGATTCGCTTGACGCTGCTG,1.5
15,CCGATTAACATCAAAAAAACTCCTGATGTTAATCGGGTCTTGATTCGCTTGACGCTGCTG,3.63
16,CCGATTAACATCAAAGAAATTCCTGATGTTAATCGGGTCTTGATTCGCTTGACGCTGCTG,1.96
17,CCGATTAACATCACGGAATTCCGTGATGTTAATCGGGTCTTGATTCGCTTGACGCTGCTG,1.22
